# SKN-1 inh – inhibitors of C. elegans SKN-1; C. elegans VP596 Pgst-4::GFP/RFP ratio, acrylamide-induced, 24 h; inhibition, % at 21.8 µM; actives 0.49% (n = 360,000); AID 624304;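 active means interference check ratio from 0.5 to 1.5 plus GFP to RFP signal ratio inhibition reaching or exceeding a fixed threshold, cut at about 30% in these data, passing the limit was not always enough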
# iPSC survival up – hiPSC single-cell survival enhancement; survival enhancement, % at 20 µM; actives 0.044% (n = 360,000); ATPlite luminescence; 100% = ROCK inhibitor wells, 0% = DMSO; in the data active means survival enhancement above about 18%;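 further: cells exposed to compounds for 16 hours before the ATP read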
# CRFR2-BP antag – antagonists of CRF-binding protein/CRF-R2 receptor complex. HEK293 CRF-R2/CRF-BP, CRF-induced calcium fluorescence. actives 0.59% (n = 350,000). inhibition, % at 11.8 µM;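 active means inhibition of the ligand-induced calcium signal above about 50% at the single tested concentration, limit read from the data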
# CRFR2-BP ag – CRF-BP/CRF-R2 complex agonism. actives 0.46% (n = 350,000). AID 588473. activation, % at 13.2 µM. HEK293 CRF-R2/CRF-BP, calcium dye fluorescence (FLIPR); percent of saturating CRF peptide response;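 active means activation of at least 50%, plus an integration ratio under a set limit after plate pattern correction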;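 further: plate controls were neutral control wells without compound for no effect and CRF at EC100 for full effect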
# TAG inh – inhibitors of triacylglycerol accumulation. actives 0.66% (n = 230,000). inhibition, % at 12.5 µM. H9c2 cells, Nile Red lipid (TAG) fluorescence; cells loaded with 200 µM oleic acid;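 active means pattern-corrected inhibition of lipid staining of at least 50% with the nuclear-stain viability signal not falling by more than 50%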;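 further: 0% = DMSO wells and 100% = triacsin C control wells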
# Cardio protect – protects H9c2 cardiomyocytes from peroxide injury; AID 588492; protection from H2O2 cell death, % at 20 µM; H2O2 injury protection, ATPLite, 2 h; actives 0.63% (n = 360,000);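 active means compounds giving at least 50% protection of heart cells from peroxide-induced death in the single-dose screen, raw or plate-pattern-corrected value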;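 further: 0% = DMSO wells with peroxide and 100% = DMSO wells without peroxide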
# Starred values were filed as active, the others as inactive; . = no result given. Rows were chosen to be rich in hits. Some 2.5% of all compounds tested hit in one or more screens of this group.
SMILES,SKN-1 inh,iPSC survival up,CRFR2-BP antag,CRFR2-BP ag,TAG inh,Cardio protect
COc1ccc(OCCN2CCC(C(=O)NC(c3ccc(Cl)cc3)c3cnccn3)CC2)cc1 (stereo unspecified),1,2,.,.,6,7
O=C(O)c1ccc(N/N=C/c2ccc(-c3ccccc3Cl)o2)cc1,14,0,-19,5,68*,-1
CN1CC=C2C(C#N)=C(N)C(C#N)(C#N)C(CCc3ccccc3)C2C1 (stereo unspecified),0,-3,-59,59*,-20,12
CCCCOC1CC(c2ccc(OCc3ccc(OC)cc3)c(OC)c2)N(C)O1 (stereo unspecified),11,1,89*,-3,-11,-7
O=C(NCCOc1ccc(Cl)cc1)c1ccc2c(c1)OCCO2,-2,0,23,-4,3,-9
Cc1nc(N)sc1-c1csc(Nc2ccccc2)n1,-17,-2,79*,-2,12,-4
Cn1c(N/N=C/c2ccccc2)nc2sc3c(c2c1=O)CCC3,48*,-3,6,-2,.,13
COCCNc1nc(-c2cc(F)ccc2C)c2sc(-c3ccccc3)cc2n1,16,0,.,.,32,-5
COc1cc(-c2cc3nc(NCCc4ccc(S(N)(=O)=O)cc4)ccn3n2)cc(OC)c1OC,11,-3,.,.,34,86*
COC(=O)c1ccc(NS(=O)(=O)c2ccc(-c3cc(C)no3)s2)cc1,2,0,1,-1,.,-2
O=C(COc1nsnc1N1CCOCC1)N/N=C/c1ccccc1O,1,0,-29,0,.,73*
O=C(c1ccccc1)N1CCC(=O)N(C(CO)Cc2ccccc2)CC1 (stereo unspecified),5,-2,3,0,-7,-4
COCCCn1c(SCC(=O)NC(C)C)nnc1-c1ccccc1,36*,5,-11,10,-8,4
O=C(N/N=C/c1sc2ccccc2c1O)c1ccccc1,2,0,-18,15,.,29
Cc1ccc(CN2C(=O)NC(Cc3c[nH]c4ccccc34)C2=O)cc1 (stereo unspecified),5,-2,-16,5,.,5
O=C(/C=C/c1ccc(Cl)cc1)NC(=S)Nc1ccc(CN2CCOCC2)cc1,1,-1,-13,1,25,-5
NC(=O)c1ccc(C2SCC(=O)N2Cc2ccccc2)cc1 (stereo unspecified),0,0,78*,-2,15,14
CCOc1ccc(OCc2ccc(C(=O)NN=Cc3ccc[nH]3)cc2)cc1,17,0,-7,-1,60*,-1
Cc1ccccc1Cn1nc(C)c(NC(=O)c2cc(-c3cccs3)on2)c1C,-7,-2,57*,2,.,-7
Cc1cc(NC(=O)c2ccccc2C)ccc1NC(=O)c1ccccc1Cl,11,-1,13,-3,.,0
O=C(CC1Sc2ccccc2NC1=O)NNc1cc(Cl)ccc1Cl (stereo unspecified),40*,6,0,0,-1,-5
O=C(Nc1cccc(/C=C/c2ccccn2)c1)c1ccc(-n2cncn2)cc1,-14,-1,-8,1,7,69*
COc1ccc(C2N(Cc3ccccc3)CC(=O)N2/N=C(\C)c2ccccc2)cc1 (stereo unspecified),-4,0,81*,1,.,-8
CCCc1cc(=O)oc2cc(OCC(=O)N3CCN(C(=O)C4COc5ccccc5O4)CC3)ccc12 (stereo unspecified),-6,1,-3,-1,.,43
Cc1cc(NC(=O)CSc2nc(C(C)(C)C)nc3ccccc23)no1,1,1,-25,3,-13,-8
SMILES,SKN-1 inh,iPSC survival up,CRFR2-BP antag,CRFR2-BP ag,TAG inh,Cardio protect
COc1ccccc1-c1cc(C(F)(F)F)nc(S(=O)(=O)CCCC(=O)NCc2ccc(F)cc2)n1,3,0,-16,2,82,-28
CSCC[C@H](NC(=O)OC(C)(C)C)C(=O)N/N=C/c1cccc2cccnc12,-10,0,-11,-2,24,52*
COCCN(C(=O)c1ccc2c(c1)S(=O)(=O)N=C1CCCCCN12)c1c(N)n(CC(C)C)c(=O)[nH]c1=O,4,0,4,1,-12,-1
CCCCC(=O)N1CCN(c2nc3ccc(Cl)cc3s2)CC1,-3,0,-14,-2,.,-19
c1ccc(CSc2nnc(-c3cccs3)o2)cc1,61*,0,-7,1,.,0
CSc1ncccc1C(=O)Nc1ccc(S(=O)(=O)N2CCCC2)cc1,3,0,-6,1,6,-8
COc1ccc(OC)c(NC(=O)C2(C)CCN2C(=O)C2(c3ccc(Cl)cc3)CCC2)c1 (stereo unspecified),13,-2,.,.,-18,2
CCCCC(=O)NC(c1ccc(N(C)C)cc1)c1ccc2cccnc2c1O (stereo unspecified),16,0,1,-1,55,31
CC(C)NC(=O)C1(C)CN(S(C)(=O)=O)CC(=O)N1CCc1ccc(O)cc1 (stereo unspecified),-1,.,.,.,.,.
C/C(=N\NC(=O)c1nnn(-c2nonc2N)c1CN1CCc2ccccc21)c1ccccc1O,0,0,4,2,.,58*
COc1cc(C(=O)NC2CCN(C)CC2)ccc1Nc1ncc2c(n1)N(CCc1ccccc1)CCC(=O)N2C,5,-5,18,-3,.,10
C=CCN1C(c2ccccc2)=CS/C1=C(\C#N)c1nnc2n1CCCCC2,9,1,27,-1,.,-1
COC(=O)C[C@@H]1CC[C@H](NC(=O)Nc2ccc(F)cc2)[C@@H](CO)O1,-6,.,.,.,.,.
COc1ccccc1/C=C/C=C1\Oc2c(ccc(O)c2CN2CCN(CCO)CC2)C1=O,-23,-2,-65,59*,.,1
CC(C)CN1CCN(C(=O)COC(=O)c2ccc(S(C)(=O)=O)c([N+](=O)[O-])c2)CC1,-9,4,.,.,65*,-24
C[C@H](CO)N1C[C@H](C)[C@H](CN(C)C(=O)OCc2ccccc2)OCc2cnnn2CCCC1=O,16,1,13,-1,9,-1
CCN1C(=O)/C(=C/C=C2/SCCN2C)SC1=S,27*,0,-18,59*,-4,-16
Cc1ccc(C(=O)NNC(=S)NC(=O)c2ccc(Cl)cc2)cc1,6,-1,-123,216*,.,18
Cn1c(=O)c2[nH]c(-c3ccccc3Cl)c(O)c2n(C)c1=O,-3,-1,-14,55*,.,4
C/C(=N\NC(=S)Nc1cccc(C)c1)c1cccc(N)c1,7,1,18,-3,.,18
COc1ccc(Cl)cc1NC(=S)NC(=O)c1ccco1,7,0,0,-1,-13,-5
CC(N=C1NS(=O)(=O)c2ccccc21)C(=O)N1CCc2ccccc2C1 (stereo unspecified),-5,-1,106*,1,2,6
CCOC(=O)NC(O)C(=O)c1ccc(F)cc1 (stereo unspecified),0,-2,30,-4,-1,-3
Cc1cc(C)c(C(=O)CC(=O)c2ccccc2Cl)c(O)c1,6,0,8,-2,.,51*

# Source: PubChem
